KCNH2 WT inh: KCNH2 (human, wildtype) channel inhibition. U2OS, BacMam KCNH2, thallium flux FluxOr; active compounds read low. 340,000 compounds, 0.37% hits. AID 720551. activity change, % at 1.84 µM;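 active = maximum activity change below -70%; inconclusive = maximum activity change between -70% and -50%; inactive = maximum activity change above -50%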; also: % is scaled to controls: 0 for no effect and ±100 for the full control effect
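U2OS cells transduced with wild-type KCNH2 virus are loaded with FluxOr dye for 45 min, and thallium flux is measured in kinetic reads before and after stimulation buffer. Rate constants are normalized to DMSO controls.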
TRPML1 blocker: blocks the human TRPML1 channel; 390,000 compounds, 0.02% hits; activity change, negative = inhibition, % (concentration not given with the values); TRPML1-inducible cells, Ca2+ dye fluorescence, FDSS; active compounds read low; inhibition of EC80 agonist-evoked calcium signal; in the data active = activity change below about -50%; inconclusive = between about -30% and that limit;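 also: stimulus is agonist 54-4 at its EC80 concentration; % is scaled to controls: 0 for no effect and ±100 for the full control effect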
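Tet-induced TRPML1-DL cells loaded with Ca8 no-wash calcium dye were read kinetically on FDSS. Compound addition was followed by EC80 agonist 54-4 (4 uM final); inhibition was read over 110 s.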
TRPML1 ag: activates the human TRPML1 channel; Q9GZU1; TRPML1-expressing cells, Ca2+ dye fluorescence, FDSS; activation, % (test concentration not listed); 410,000 compounds, 0.12% hits; in the data active = activation above about 50%; inconclusive = mostly about 30% to 49%; also: 0% is about no effect
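Tetracycline-induced TRPML1-DL cells are seeded and incubated overnight before loading with a no-wash Ca2+ dye and quencher. Agonist activity is taken from the 110 s fluorescence read following compound pin-transfer on an FDSS, before EC80 54-4 challenge.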
KCNH2 3.1 block: KCNH2 3.1 (human) potassium channel inhibition. 340,000 compounds, 0.95% hits. AID 720553. activity change, % (tested at about 1.8 µM). U2OS KCNH2 3.1, thallium flux FluxOr; active compounds read low;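 active = maximum activity change below -70%; inconclusive = maximum activity change from -70% to -50%; inactive = maximum activity change above -50%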;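 also: thallium influx rate constant from kinetic fluorescence after stimulation buffer; % is scaled to controls: 0 for no effect and ±100 for the full control effect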
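Thallium flux read-out: FluxOr dye with Red40 quencher in HBSS/HEPES, 45 min at RT. Rate constants from kinetic reads were normalized to positive and negative DMSO controls. Cells: U2OS virally expressing the 3.1 isoform.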
TRHR enhancer-1: allosterically enhances the human TRH receptor; P34981; TRHR cells, fluo-8 calcium fluorescence, EC20 TRH enhancement; enhancement, % at 2 µM; 360,000 compounds, 0.66% hits; AID 493056; in the data active = enhancement above about 30%; also: 0% is about no effect
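Enhancer read-out: after compound pinning and an initial kinetic agonist-mode read, an EC20 of TRH (10 nM final) was injected and fluo-8 calcium signal (Ex 480/Em 530) followed at 1 s/cycle for 100 cycles in TRHR-expressing cells.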
TRHR agonist-1: agonists of human TRH receptor; AID 493084; activation, % at 2 µM; 360,000 compounds, 0.18% hits; TRHR cells, calcium flux fluo-8, FDSS agonist mode; in the data active = activation above about 30%; also: 0% is about no effect
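TRHR-expressing cells loaded with fluo-8 calcium dye; 23 nL library compound pin-transferred, kinetic FDSS fluorescence (Ex 480/Em 530) recorded about 180 s for agonist-induced calcium release, before a 10 nM TRH EC20 addition for potentiator mode.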
TRHR enhancer-2: human TRH receptor allosteric enhancement confirmation; AID 493076; TRH receptor cell assay, enhancer confirmation qHTS; activity change, negative = inhibition, % at 46.1 µM; 970 tested, under 10 active; shares compounds with TRHR enhancer-1;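 also: compound effect scored on response to added TRH at EC20 of 10 nM; 0% is about no effect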
TRHR agonist-2: confirmation of human TRH receptor agonists; shares compounds with TRHR enhancer-1; Potency, µM (highest dose often 46.1 µM), inactives show top-dose activation, hits mostly activators; 970 compounds, 8% hits; TRHR-expressing cells, agonist activation read-out; also: potency is read from the fitted curve at half-maximal effect; 0% is about no effect; nearly all actives have a fitted effect of over 75% in size
The depositor's hits bear a star; ? = inconclusive; . = no result shown. A selection: hits, their analogues and other compounds. The true share with any hit is near 1.7%. Unless noted, calls follow the shape of the dose curve; as a rule, active = well fitted curve in the direction sought with a large enough effect; inconclusive = small, poorly fitted or top-dose-only effect, or another doubt; inactive = no such curve, though single readings can be large; an effect the other way counts as inactive or inconclusive.

SMILES | KCNH2 WT inh | TRPML1 blocker | TRPML1 ag | KCNH2 3.1 block | TRHR enhancer-1 | TRHR agonist-1 | TRHR enhancer-2 | TRHR agonist-2
O=C(Cn1cc(C(F)(F)F)ccc1=O)NCCc1ccc(Cl)cc1Cl | 9 | -3 | 1 | 0 | -4 | 0 | . | .
Cc1nc(N2CCOCC2)nc(OCCN(C)C)c1[N+](=O)[O-] | 15 | 13 | 0 | 7 | 4 | 0 | . | .
Cc1noc(C)c1CSCC(=O)Nc1cccc(C(F)(F)F)c1 | -12 | 1 | 1 | -1 | . | . | . | .
Cc1ccc(S(=O)(=O)/N=C2\C=C(Nc3cccc(C(=O)O)c3)C(=O)c3ccccc32)c(C)c1 | -1 | -3 | 3 | -2 | 61* | -2 | -12 | 3%
O=S(=O)(c1cccc(S(=O)(=O)N2CCC(N3CCCCC3)CC2)c1)N1CCOCC1 | . | . | . | . | 49* | 0 | -2 | 1%
Cc1ccccc1NS(=O)(=O)c1ccc2c3c(cccc13)C(=O)N2C | -14 | -2 | 1 | . | 61* | -1 | -9 | 0%
COc1ccc(CC(=O)Nc2ccc(N3CCOCC3)cc2)cc1S(=O)(=O)N1CCOCC1 | -3 | . | . | -5 | 3 | 1 | . | .
CC(C)(C)NC(=O)CN(C(=O)CCC(=O)Nc1nccs1)c1ccc(F)c(Cl)c1 | -34 | 31 | 0 | -11 | -2 | 1 | . | .
O=C(NC1CCCCCC1)c1ccc(=O)n(Cc2ccccc2)n1 | 0 | 3 | 5 | -2 | 55* | 0 | -4 | 0%
COc1ccc(NS(=O)(=O)c2ccc(N3CCCC3)c(NC(=S)Nc3ccc(SC(F)F)cc3)c2)cc1 | -3 | 4 | 1 | -18 | 65* | 0 | 2 | -1%
CCCCNC(=O)c1cn(-c2ccc(OCC)cc2)c(=O)c2cc(OC)c(OC)cc12 | -5 | -9 | 2 | 2 | 47* | 1 | 5 | 1%
CCCCOc1ccc(C(=O)N/C(=C/C=C/c2ccccc2)C(=O)O)cc1 | -19 | 16 | 0 | 16 | -1 | 29 | -6 | 0%
CN1CCc2c(c3ccccc3n2C)C1 | -1 | -6 | 0 | 8 | -3 | 1 | . | .
Cn1c(CN2CCCC2)nc2cc(NC(=O)c3ccco3)ccc21 | -7 | 3 | 0 | -2 | 55* | 0 | -3 | -1%
Cc1csc(N2CCCC2=O)n1 | -6 | -14 | 0 | 10 | 41* | 0 | 5 | -1%
O=C(O)C1(Nc2ccccc2Cl)CCCC1 | -8 | 2 | 0 | 0 | . | . | . | .
CCC(C(=O)Nc1ccc(C(=O)O)cc1NC(=O)C(CC)c1ccccc1)c1ccccc1 (centres undefined) | 7 | -29 | -1 | -2 | 1 | -1 | . | .
CN1CCCc2cc3c(C(F)(F)F)cc(=O)oc3nc21 | -4 | -10 | 24 | -25 | 2 | 49* | 3 | 18µM*
C=CCC1NS(=O)(=O)OC2CCCCC12 (centres undefined) | 17 | 32 | -1 | 10 | 1 | 0 | . | .
Cc1cc(OCC(=O)N2CCN(c3ccccn3)CC2)c(C)cc1Br | 3 | 16 | 2 | 6 | -7 | 0 | . | .
CCOC(=O)N1CCN(CCC(=O)Nc2cccc(Cl)c2C)CC1 | 11 | 2 | -1 | -31 | 0 | 0 | . | .
CN(Cc1ccccc1)C(=O)c1ccc2c(c1)N(Cc1ccc(Cl)cc1)C(=O)c1ccccc1S2=O (centres undefined) | . | 17 | 0 | . | -2 | 0 | . | .
Cc1ccccc1Nc1nc(N)nc(COC(=O)CC2CC3CCC2C3)n1 (centres undefined) | -1 | -14 | 2 | 9 | 51* | -1 | 0 | 1%
